# Compounds with a hit are over-represented: about 4.2% of the library has one in this group of screens.
# S1P4 antagonist = blocks the human S1P4 receptor; O95977; S1P4-expressing cells, antagonist mode, reporter read-out; AID 1510; 0.26% of 220,000 active; inhibition, % at 4.98 µM; in the data active = inhibition above about 29%;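 also: 0% = wells stimulated with agonist and 100% = vehicle wells without agonist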
# Target sequence (O95977 whole entry, looked up): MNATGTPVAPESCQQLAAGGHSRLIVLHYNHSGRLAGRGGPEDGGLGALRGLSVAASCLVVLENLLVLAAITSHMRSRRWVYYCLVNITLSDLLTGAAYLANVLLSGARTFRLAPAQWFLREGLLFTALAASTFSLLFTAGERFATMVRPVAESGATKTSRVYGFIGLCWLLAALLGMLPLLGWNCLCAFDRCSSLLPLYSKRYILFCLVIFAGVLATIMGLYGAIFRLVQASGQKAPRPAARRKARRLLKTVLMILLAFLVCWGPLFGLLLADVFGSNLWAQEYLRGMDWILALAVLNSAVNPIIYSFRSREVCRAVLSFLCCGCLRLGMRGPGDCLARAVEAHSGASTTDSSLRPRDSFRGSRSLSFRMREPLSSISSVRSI
# CHOP inhibitor = blocks CHOP induction under ER stress. CHO-K1 CHOP-promoter luciferase, tunicamycin-induced, 15-18 h. 3.8% of 220,000 active. inhibition, % at 10 µM. AID 2732;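 active = compounds that reduced the stress-induced luciferase reporter signal by more than about 70% of percent inhibition, limit read from the data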;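 also: 0% = tunicamycin plus vehicle and 100% = wells without tunicamycin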
# Hsp70 act = switches on Hsp70 transcription; 0.04% of 200,000 active; activation, % at 10 µM; HeLa Hsp70 promoter luciferase reporter, luminescence; scaled: vehicle 0, proteasome-inhibitor control 100%;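 active = activation above the mean across all tested compounds plus 3 SD, cutoff set per campaign, cut at about 5.5% in these data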;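 also: 100% = MG132 at 30 µM as the positive control and 0% = DMSO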
# S1P4 ag = agonists of human S1P4 receptor; S1P4-expressing cell line, agonist reporter assay; activation, % at 4.98 µM; 0.35% of 220,000 active; AID 1509; in the data active = activation above about 11%;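 also: 0% = DMSO vehicle and 100% = reference agonist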
# Numbers without * were called inactive; · = no result given.
SMILES,S1P4 antagonist,CHOP inhibitor,Hsp70 act,S1P4 ag
COc1ccc(OC)c(-c2csc3nnc(SCC(=O)Nc4ccc(NC(C)=O)cc4)n23)c1,8,10,0,-1
CC(=O)NC(c1ccco1)c1ccc2cccnc2c1O (stereo unspecified),-6,·,0,0
O=c1[nH]c(/C(Cl)=C/c2c(F)cccc2Cl)nc2cc(Cl)ccc12,-6,79*,0,0
O=C(CN1C(=O)C2(OCCCO2)c2ccccc21)NCCc1ccccc1,-13,-12,0,1
CC(NCc1cccc(OCc2ccccc2)c1)C(O)c1ccccc1 (stereo unspecified),-4,-9,0,-2
CCOC(=O)N1CCN(C(=O)C(NS(=O)(=O)c2cccc3nsnc23)c2ccccc2)CC1 (stereo unspecified),-11,22,-1,1
Cc1[nH]c2c(ccc3ccccc32)c1C1C(CCN)C1(C)C (stereo unspecified),7,92*,0,2
CC(OC(=O)C1CC=CCC1C(N)=O)C(Cl)=C(Cl)Cl (stereo unspecified),-19,-16,0,0
Cc1cccc(CCNC(=O)c2cc(=O)[nH]c3ccc(Br)cc23)c1,-7,73*,0,1
CCCCCc1cc(=O)oc2c(C(CCN3CCCCC3)c3ccc(OC)cc3)c(OC)cc(OC)c12 (stereo unspecified),·,72*,·,·
O=C(CSc1nnc(Cc2ccccc2)n1Cc1ccco1)NC12CC3CC(CC(C3)C1)C2,16,72*,-1,0
CC1=C(OC(=O)c2ccc(Br)cc2)C(C)(C)C(c2ccccc2)OC1=O (stereo unspecified),-15,37,0,1
Nc1ccc(C23CC4CC(CC(C4)C2)C3)cc1,-6,75*,0,1
O=C1c2cc([N+](=O)[O-])cc3cc([N+](=O)[O-])cc(c23)C(=O)N1c1ccccn1,9,-34,0,1
CCOC(=O)C1CCCN(S(=O)(=O)c2ccc(NC(C)=O)cc2)C1 (stereo unspecified),8,10,0,-3
CCOC(=O)Cn1c(=O)cc(C)c2ccccc21,-18,2,0,1
Cc1cc(NC(=O)c2noc3c2CCc2ccccc2-3)no1,·,19,·,·
CCOC(=O)c1c(C)[nH]c(C(=O)CSc2ccc(Cl)cc2)c1C,-1,70*,0,2
CCOC(=O)c1ccc(N2CN(C3CCCCC3)CNC2=S)cc1,-14,-6,0,1
O=C(Nc1ccccc1)N(C1=NCCC1)c1ccc(OC(F)F)cc1,-4,81*,0,0
Cc1ccc2nc(-c3ccccc3)cn2c1,-13,76*,0,2
CCc1cc2c(=O)c(-c3cnn(-c4ccccc4)c3)c(C)oc2cc1OCC(=O)Nc1ccc(F)c(F)c1,2,86*,0,-1
NC(=O)c1ccc(C(F)(F)F)n(Cc2ccccc2Cl)c1=O,3,92*,0,1
Cc1cccc(NC(=O)c2ccccc2NC(=O)C2CCCCC2)c1C,8,78*,0,0
COC(=O)c1cc(Br)c(=O)n(CCc2ccc(O)cc2)c1,-19,-5,0,0
SMILES,S1P4 antagonist,CHOP inhibitor,Hsp70 act,S1P4 ag
Cc1nn(C)cc1CN(C)C(=O)c1nn2c(c1Cl)NC(c1cccs1)CC2C(F)(F)F (stereo unspecified),-12,13,-1,-3
CC(C)c1ccc2c(c1)CCC1C(C)(CN)CCCC21C (stereo unspecified),-17,102*,·,-1
Cc1cccc(OCC(=O)N/N=C2/SCC(=O)N2Cc2ccco2)c1,-20,2,0,0
CCn1c(O)c(C=NCc2cccs2)c(=O)n(CC)c1=S,-10,73*,0,2
Cn1cccc1-c1cc(C(=O)N/N=C/c2cccc(O)c2)[nH]n1,-10,1,0,0
CC(C)c1ccc(/C=C/C(=O)Nc2ccc(CN3CCOCC3)cc2)cc1,-10,6,·,0
Cc1ccc(NCc2nnc(SCC(=O)Nc3ncc(C)s3)n2Cc2ccco2)c(C)c1,-15,94*,0,0
CCOc1cc(/C=C2/C(=N)N3OC(C)=CC3=NC2=O)ccc1OCCOc1ccccc1,-1,92*,0,-1
CCOc1nc2c(c(=O)n(C)c(=O)n2C)n1Cc1ccccc1Cl,2,31,0,-2
c1cnc(SCCOc2cccc3ccccc23)nc1,0,76*,0,4
O=C(c1c(F)cccc1F)N1CCN(c2cccc(C(F)(F)F)c2)CC1,-2,64,0,0
Cc1cccc(N2CCN(C(=O)C3CCN(S(=O)(=O)c4cccc5nsnc45)CC3)CC2C)c1 (stereo unspecified),-15,83*,0,1
CCc1nc(N(CC)CC)c2oc3ccccc3c2n1,4,91*,0,0
CCCCn1c(SCC(=O)N2CCc3ccccc32)nnc1-c1ccncc1,-6,13,·,0
NC(=O)c1cc2ccccc2oc1=NCc1ccccc1,2,25,0,-1
COc1ccccc1CC(=O)Nc1cccc(C(=O)NN2C(=O)c3ccccc3C2=O)c1,-1,5,-1,-2
C=CCNC(=S)N/N=C/c1ccc(OCc2ccccc2Cl)cc1,4,92*,0,1
COC(=O)c1[nH]c2cc(OC)c(OC)cc2c1NC(=O)c1cccc(OC)c1,-6,0,0,-1
CC1CCC2(CC1)SCC(=O)N2c1ccc(F)cc1 (stereo unspecified),-21,-11,·,2
O=C(NC1CCCC1)C(c1ccc(F)cc1)N(Cc1ccccc1Cl)C(=O)CCl (stereo unspecified),-16,108*,0,-2
Cc1cccc(N2CCN(CC(=O)NCC3CCCCC3)CC2)c1C,-7,76*,0,1
COc1ccc(/C=C(\C#N)C(=O)OCC(=O)N2CC(C)OC(C)C2)cc1 (stereo unspecified),1,29,0,2
CCOC(=O)c1[nH]c2cc3c(cc2c1NC(=O)CN1CC(C)CC(C)C1)OCO3 (stereo unspecified),-5,79*,0,0
Cc1nc2ccccc2n1CC(=O)NCc1ccccc1,-24,·,0,2
Cc1c(C(=O)OC(C)C)sc(N)c1C(=O)OC(C)C,-8,82*,0,0
SMILES,S1P4 antagonist,CHOP inhibitor,Hsp70 act,S1P4 ag
CCOCC(=O)Nc1cccc(SC)c1,2,-3,0,0
Cc1ccc(Cn2nc(C)c(NC(=O)c3cc(C)no3)c2C)cc1,-6,23,0,1
CCCCn1cnc2cc(NCc3ccncc3)ccc21,5,16,0,1
CCCc1nc2sc(C(=O)OCC)c(N)c2c2c1COC(C)(C)C2,-12,81*,0,0
Cc1ccc(NC(=O)C2CC(=O)NC(Nc3cccc(C)c3)=N2)cc1 (stereo unspecified),-7,0,0,0
C(#Cc1ccccc1)C[N+]1(CC#Cc2ccccc2)CCCCC1,-7,4,0,0
CCCn1c(SCCc2ccccc2)nc2c1c(=O)[nH]c(=O)n2C,-5,6,0,-1
Cc1ccc(-c2cc(C(F)F)n3ncc(C(=O)Nc4c(C)nn(Cc5c(Cl)cccc5Cl)c4C)c3n2)cc1,-1,91*,0,1
Cn1nc(C(F)(F)F)c(CNC(=O)C(C)(C)CCl)c1N1CCOCC1,-17,13,0,1

# High-throughput results (PubChem)
